Test results published in PubChem BioAssay.

experiment: circadian clock period modulators, cell-based, LOPAC library, luminescence reporter (AID 2774); settings: circadian reporter cells, at 7 µM, actives lie on both sides; call rule not given here;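 also: values are relative to mean of DMSO wells on each plate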

Period change, inactive:
CCCC(=O)NCCc1c2n(c3ccc(OC)cc13)CCCc1ccccc1-2 0.06 h
Cn1ccnc1 0.39 h
Nn1nnc2ccccc21 -0.155 h
CCCn1c(=O)c2[nH]c(-c3ccc(S(=O)(=O)O)cc3)nc2n(CCC)c1=O -0.005 h
C[C@H](O)C(=O)C1=Nc2c(nc(N)[nH]c2=O)NC1 0.19 h
NC1(C(=O)O)CCc2cc(C(=O)O)ccc21 (stereo not drawn) 0.185 h
Nc1nc(Cl)nc2c1ncn2[C@@H]1O[C@H](CO)[C@H](O)C1O (stereo partly drawn) -0.125 h
N[C@H](C(=O)O)[C@H](O)C(=O)O -0.095 h
C=C1C(=O)O[C@@H]2[C@H]3O[C@]3(C)CCC=C(C)CC[C@@H]12 -0.22 h
C[C@@H]1C(=O)NC2=Nc3cccc(Cl)c3CN21 0.025 h
CCNC(=O)[C@H]1O[C@@H](n2cnc3c(N)nc(NCCc4ccc(CCC(=O)O)cc4)nc32)C(O)[C@H]1O (stereo partly drawn) 0.1 h
Cc1nc(N=Nc2ccc(S(=O)(=O)O)cc2S(=O)(=O)O)c(COP(=O)(O)O)c(C=O)c1O 0.055 h
O=C(Nc1cccc(C(=O)Nc2ccc(S(=O)(=O)O)c3cc(S(=O)(=O)O)cc(S(=O)(=O)O)c23)c1)Nc1cccc(C(=O)Nc2ccc(S(=O)(=O)O)c3cc(S(=O)(=O)O)cc(S(=O)(=O)O)c23)c1 -0.03 h
Nc1nc2[nH]c(=O)cnc2c(=O)[nH]1 0 h
N[C@@H](Cc1cnc[nH]1)C(=O)O 0.03 h
CC1(C)CCC(NC(=O)[C@@H](N)CCC(=O)O)CC1 -0.095 h
C#CC(N)CCC(=O)O (stereo not drawn) 0 h
C=CCN1CCc2c(cc(O)c(O)c2Br)[C@@H](c2ccccc2)C1 0.175 h
N=C(N)c1ccc(N)cc1 -0.005 h
O=C1C2C=CC=CC2=NC(=S)N1CCN1CCC(=C(c2ccc(F)cc2)c2ccc(F)cc2)CC1 (stereo not drawn) -0.295 h
N.N.O=C(O)C1(C(=O)O)CCC1.[Pt+2] 0.07 h
[Li+] -0.09 h
COc1cc2c(CCNC(C)=O)c[nH]c2cc1O -0.175 h
OC1(c2ccc(Cl)cc2)CCN(Cc2c[nH]c3ccccc23)CC1 0.165 h
N=C(N)c1ccccc1 -0.055 h
CC(=O)SCC[N+](C)(C)C 0.015 h
COc1cccc(C(=O)NCCN2CCN(c3ccc(Cl)cc3)CC2)c1 -0.035 h
OCC1NCC(O)C(O)C1O (stereo not drawn) 0.035 h
C=C/C(C)=C/[C@@]1(C)SC(=O)C(C)=C1O -0.02 h
CCCOC(=O)c1c(-c2ccccc2)nc(CC)c(C(=O)SCC)c1CCC -0.02 h
Oc1ccc(C2CNCc3sccc32)cc1O (stereo not drawn) 0.045 h
Nc1ncnc2c1nc(Sc1ccc(Cl)cc1)n2C1OC2COP(=O)(O)O[C@@H]2[C@@H]1O (stereo partly drawn) -0.015 h
O=C(O)CCC(C(=O)O)N1C(=O)c2ccccc2C1=O (stereo not drawn) -0.075 h
Nc1ncnc2c1nc(Br)n2C1OC2COP(=O)(O)O[C@@H]2C1O (stereo partly drawn) -0.095 h
Nc1nc(Nc2ccccc2)nc2c1ncn2[C@@H]1O[C@H](CO)[C@H](O)C1O (stereo partly drawn) -0.07 h
COc1ccc(NC(=O)/C=C/c2ccc(Cl)cc2)cc1 -0.055 h
C=CCn1c(=O)c2c(nc(-c3ccc(S(=O)(=O)O)cc3)n2C)n(C)c1=O -0.155 h
N[C@H](CO)C(=O)O -0.02 h
